Structures are written as SMILES. In all, about 52,000 compounds went through this assay and about 4,300 (8.3%) were called active. This excerpt belongs to a sample that is enriched for actives. Values without a mark were called inactive. No stated cut-off is given here; in the data, active means survival mostly below about 52% (no sharp cut-off); inactive means mostly above about 56%.

In the experiment the test system is DeltatarO mutant. Put plainly: growth inhibition of S. aureus wild type versus tarO mutant, primary screen, teichoic acid synthesis inhibitors, RN4220, OD600 (AID 463173). To be noted: OD600, 18 h, hits give low values, screened at 18.75 µg/mL (by protocol).
Take `Cc1ccc(N2C(=O)N(CC(=O)C(C)(C)C)c3ccccc3S2(=O)=O)cc1C`: the survival was 91%.
Consider `Cc1cccc(NC(=O)N2CCN3CCCCC3C2)c1C` (stereo unspecified), for which the survival was 77%.
The same measure for `O=C(COCc1cc(-c2ccco2)on1)Nc1cccc(O)c1`: 78%; for `Cc1ccc(C(=O)n2nc(C)c(S(=O)(=O)N3CCCCCC3)c2C)cc1`: 91%; for `CCOC(=O)c1cccc(NC(=O)Cn2nc3c(cc2=O)CCCC3)c1`: 37% (active).
Under `COc1ccc(CNC(=O)c2cc3oc4ccccc4c3n2C)cc1OC` stands 43% (active); under `CCOC(=O)c1ccccc1NC(=O)Cn1c(=O)n(-c2cccc(C)c2)c(=O)c2c1c1cc(C)ccc1n2C`, 68%.
The same measure for `Fc1ccc(-c2nc(Nc3cccc(C(F)(F)F)c3)nc3c2COc2ccccc2-3)cc1`: 54%; for `CCOc1ccc(-n2c(CC)nc3c(cnn3-c3ccc(Cl)cc3)c2=O)cc1`: 46%; for `C=Cc1ccc(CN2C(=O)N(c3ccc(C)c(C)c3)S(=O)(=O)c3ccccc32)cc1`: 84%.
As for `COc1ccc(OC)c(C2=NS(=O)(=O)N(C)C(C(=O)Nc3ccc(F)cc3F)=C2)c1`, the survival was 72%.
Under `O=C(O)c1nnc(Cl)c2ccccc12` stands 91%; under `COc1ccc(NC(=O)c2ccco2)cc1NC(=O)COc1ccc(C)cc1C`, 56%; under `COc1ccc(CNC(=O)Cn2ncc3c([nH]c4ccccc43)c2=O)cc1`, 91%.
Under `CCOC(=O)C1CCCN(C(=O)c2[nH]c3ccccc3c2Sc2ccc(Cl)cc2)C1` (stereo unspecified) stands 37% (active); under `Cc1ccc(S(=O)(=O)NC2CCCCC2)c2nsnc12`, 78%; under `COc1ccc(C(=O)Nc2ccc(C(=O)OCc3cc(=O)n4nc(C5CC5)sc4n3)cc2)cc1`, -1% (active).
For the molecule `CCOC(=O)CN1C(C(=O)c2ccccc2)=C(OC(=O)c2ccccc2)c2ccccc2S1(=O)=O`, the survival is 56%.
The same measure for `CC(=O)c1ccc(NC(=O)c2cc(C3CC3)nc3c2c(C)nn3-c2ccc(C)cc2)cc1`: 46% (active).
Under `Cc1ccc(CCNC(=O)NCc2noc3ccccc23)cc1` stands 102%; under `COc1ccc(Cn2ccc3nc(C)c(C(=O)N4CCN(c5ccccc5OC)CC4)cc3c2=O)cc1`, 102%; under `COc1ccc(OC)c(-c2noc(N3CCN(c4ccc(C(C)=O)cc4)CC3)n2)c1`, 134%.
Under `CCOc1ccc(CNC(=O)c2ccc(-c3nc(CS(=O)(=O)c4ccccc4)c(C)o3)cc2)cc1` stands 76%.
As for `Cc1ccc(Cn2ccnc2SCC(=O)NCc2ccc(F)cc2)cc1`, the survival is 101%.
The same measure for `O=C1c2[nH]nc(-c3ccccc3O)c2C(c2ccc(Cl)cc2)N1CCc1ccccc1` (stereo unspecified): 4% (active); for `O=C(OCC(=O)N1CCc2ccccc21)c1ccccc1`: 92%.
As to `COc1ccc(C(=O)NCc2ccc3c(c2)CCN3C(=O)c2ccccc2)cc1`, the survival was 84%.
Regarding `O=C(c1ccc2c(c1)N(Cc1cccc(Cl)c1)C(=O)c1ccccc1S2(=O)=O)N1CCCC1`, the survival was 115%.
Under `Cn1c(=O)sc2cc(NS(=O)(=O)c3ccc(C(C)(C)C)cc3)ccc21` stands 92%.
Consider `COC(=O)c1sc2cccc(F)c2c1S(=O)(=O)Nc1cc(C)c(Cl)cc1OC`, for which the survival was 89%.
Under `N#Cc1cc(-c2ccc(Cl)cc2)no1` stands 97%; under `CC(=O)Nc1ccc(NC(=O)Cn2c(=O)ccc3cc(S(=O)(=O)N4CCC(C)CC4)ccc32)cc1`, 84%; under `COc1ccc(N2CCN(C(=O)C(CC(C)C)NS(=O)(=O)c3ccc4nc(C)sc4c3)CC2)cc1` (stereo unspecified), 77%.
The same measure for `CCOC(=O)c1ccc(NC(=O)CC(C)n2nc(C)cc2C)cc1` (stereo unspecified): 124%; for `COc1ccc(C(c2c(C)n(C)n(-c3ccccc3)c2=O)c2c(C)n(C)n(-c3ccccc3)c2=O)cc1O`: 84%.
Under `CCOc1ccc(NC(=O)CCS(=O)(=O)c2ccc(Br)s2)cc1` stands 82%.
With `Cc1oc2ncn(C)c(=O)c2c1C(=O)NCCCN(Cc1ccccc1)C(C)C`, the survival was 72%.
The same measure for `Cc1ccccc1CNC(=O)CCCn1c(=O)c2cccn2c2cccnc21`: 114%; for `COc1ccccc1CNC(=O)C1CCN(S(=O)(=O)c2cn(C)cn2)CC1`: 0% (active); for `CCOC(=O)c1[nH]c2ccccc2c1NC(=O)c1ccccc1OCC`: 68%.
In the case of `CC(C)(C)NS(=O)(=O)c1ccc2oc3ccc(S(=O)(=O)NC(C)(C)C)cc3c2c1`, the survival is 86%.
The same measure for `Cc1ccc2c(c1)N(C(=O)N1CCC(C(=O)NCc3ccccc3C)CC1)CC(C)O2` (stereo unspecified): 74%; for `COc1ccc(CNC(=O)c2ccc3c(c2)N(Cc2cccc(Cl)c2)C(=O)c2ccccc2S3)c(OC)c1`: 83%; for `O=C(Nc1c2c(nn1-c1ccc(Cl)cc1)CS(=O)(=O)C2)c1ccc(Br)cc1`: 52% (active).
Under `Cc1ccc(Sc2c(C)nn(-c3ccccc3)c2OC(=O)CC(C)C)cc1` stands 21% (active).
For the molecule `CCn1cnc2cc(NCc3ccc(N(C)C)cc3)ccc21`, the survival is 72%.
Take `COc1ccc(S(=O)(=O)Nc2ccc3oc4c(c3c2)CCCC4)cc1`: the survival is 27% (active).
The same measure for `Cc1cc(C)c2oc(C(=O)Nc3ccc(S(=O)(=O)N4CCCCC4)cc3)cc(=O)c2c1`: 45% (active); for `O=C(/C=C\c1ccc2c(c1)OCO2)NC1CC(=O)N(c2cccc(F)c2)C1` (stereo unspecified): 67%; for `O=C(Nc1ccc(-n2nncc2-c2ccccc2)cc1)c1cccc(F)c1`: 129%.
The same measure for `COc1ccc(C(=O)NNc2ncnc3c2cnn3-c2ccc(C)c(Cl)c2)cc1`: 69%; for `COc1ccc(S(=O)(=O)N/N=C(/C2CCCCC2)C(F)(F)F)cc1`: 35% (active); for `CCOc1ccc(S(=O)(=O)NCC(c2ccc(N(C)C)cc2)N2CCc3ccccc32)cc1` (stereo unspecified): 49%.
In the case of `Cc1ccc(NS(=O)(=O)c2ccc3c(c2)[C@H]2C=CC[C@H]2[C@@H](c2ccc(F)cc2)N3)cc1C`, the survival was 58%.
Under `COc1ccc(-c2cnc(NCc3ccc(C)cc3)n2C)cc1` stands 121%.
Under `COc1cc(OC)cc(C(=O)Nc2ccc(S(=O)(=O)Nc3ncccn3)cc2)c1` stands 82%.
The same measure for `Cc1ccccc1NC(=O)CN(c1ccc(Cl)cc1Cl)S(=O)(=O)c1ccccc1`: 44%.
With `O=C(COc1ccc(Cl)cc1)Nc1nnc(S(=O)(=O)N2CCc3ccccc32)s1`, the survival was 6% (active).
As to `CCOC(=O)c1cccc(NC(=O)c2cn(-c3cccc(OC)c3)c(=O)c3ccccc23)c1`, the survival was 60%.
The same measure for `Cc1ccc2c(c1)-c1ncc(C(=O)c3cc(Br)ccc3O)cc1CO2`: 62%; for `CCS(=O)(=O)c1ncc(Cl)c(C(=O)N(Cc2ccccc2)Cc2ccco2)n1`: 52%.
The same measure for `COc1ccc(NC(=O)c2cnn(-c3ccc(F)cc3F)c2C2CCN(C(=O)OC(C)(C)C)CC2)cc1Cl`: 72%; for `O=C(Nc1c(-c2ccc(F)cc2)nc2ccccn12)c1cccc(F)c1`: 146%; for `Cc1ccc(Cn2c(=O)n(CCc3ccccc3)c(=O)c3c(C)c(C)sc32)cc1`: 24%.
Under `O=C(Nc1ccc(Br)cc1)C1CCCN(S(=O)(=O)c2ccc(Br)s2)C1` (stereo unspecified) stands 82%.
As to `CC(C)CN(CCNC(=O)c1cc(=O)[nH]c2ccc(S(=O)(=O)N3CCCCCC3)cc12)CC(C)C`, the survival was 86%.
Under `COc1ccc(C2C=C(c3ccccc3)Nc3nc(NS(=O)(=O)c4ccc(Cl)cc4)nn32)cc1` (stereo unspecified) stands 3% (active).
Under `CCn1cc(C(=O)NCCc2ccc(Cl)cc2)c(=O)c2cc(S(=O)(=O)N3CCC(C)CC3)ccc21` stands 105%; under `COCCNc1nc2c(c(=O)n(C)c(=O)n2C)n1Cc1c(F)cccc1Cl`, 57%.
Under `O=S(=O)(c1cccc(Cl)c1)n1c(/C=C/c2ccccc2Cl)nc2ccccc21` stands 68%.
As for `Cc1ccc(NC(=O)N2CCN(c3ccc(Cl)c(Cl)c3)CC2)cc1`, the survival is 102%.
Under `Cc1cccc(NC(=O)c2cc(-c3ccc4c(c3)OCCO4)on2)c1` stands 69%.
Regarding `Cc1ccc(Cl)cc1NC(=O)CCCn1c(=O)c2cccn2c2cccnc21`, the survival was 100%.
For `CCOC(=O)C1CCN(C(=O)CN(c2cc(Cl)ccc2OC)S(C)(=O)=O)CC1`, the survival is 95%.
As for `COc1ccc(S(=O)(=O)N2CCN(C)CC2)c(Cl)c1Cl`, the survival was 75%.
Regarding `CC(Nc1ccc(-c2nc(-c3ccccn3)no2)cc1[N+](=O)[O-])c1ccccc1` (stereo unspecified), the survival is 19% (active).
Regarding `CC(C)(C)c1ccc(C(=O)Nc2onc3c2CCCC3)cc1`, the survival was 56%.
As for `CCOc1ccc(CCNC(=O)CCCn2c(=O)c3cccn3c3ccccc32)cc1`, the survival was 72%.
Under `Cc1cc(Cl)ccc1NC(=O)CN(c1ccccc1Br)S(C)(=O)=O` stands 55%.
Under `CCCCc1nc2ccccc2n1CC(=O)N(COCC)c1c(C)cccc1CC` stands -12% (active); under `COc1ccc(CNC(=O)CSc2nc(-c3ccc(OC)c(OC)c3)cc(C(F)(F)F)n2)cc1`, 72%; under `CC(NC(=O)CN1C(=O)COc2ccc(S(=O)(=O)N3CCCCCC3)cc21)c1ccccc1` (stereo unspecified), 68%.
The same measure for `COc1cc2ccccc2cc1C(=O)Nc1cc(-c2nc3ccccc3o2)ccc1C`: 111%.
`Cc1nn2c(C)c(C(=O)N3CCN(c4ccc(Cl)cc4)CC3)cnc2c1-c1ccc(F)cc1`: the survival is 88%.
As to `CCN(CC)C(=O)c1sc(NC(=O)C2c3ccccc3Oc3ccccc32)c(C(=O)OC(C)C)c1C`, the survival is 30% (active).
For `CCOC(=O)C(Cc1c[nH]c2ccccc12)NC(=O)COc1ccc(Cl)c(C)c1` (stereo unspecified), the survival was 36% (active).
Under `CCOc1ccc(N2CC(c3nc4ccccc4n3CCOc3ccccc3OC)CC2=O)cc1` (stereo unspecified) stands 46%; under `CC1CCc2nc(NC(=O)Cc3ccc(Cl)cc3)sc2C1` (stereo unspecified), 46% (active).
Under `COc1ccc(CCNC(=O)c2cc(Sc3cccc(Cl)c3)nc3ccccc23)cc1OC` stands 89%; under `COc1ccc(Nc2cc(C(=O)NCc3ccccc3)c3ccccc3n2)cc1`, 97%; under `COc1ccc(Nc2ncnc3scc(-c4ccc(F)cc4)c23)cc1`, 92%.
